A selection: hits, their analogues and other compounds. The true share with any hit is near 12%.
USP30 block = inhibitors of human USP30 deubiquitinase; purified USP30, Ub-rhodamine cleavage fluorescence; Q70CQ3; inhibition, % at 25 µM; 47,000 tested, 5.3% active
USP8 inh = human USP8 deubiquitinase inhibition; AID 1645853; P40818; inhibition, % at 20 µM; purified USP8, Ub-rhodamine cleavage fluorescence, 30 min; 47,000 tested, 4.2% active
USP17 inh = blocks human USP17 ubiquitin-rhodamine cleavage; purified USP17, Ub-rhodamine cleavage fluorescence, 3 h; 47,000 tested, 6.5% active; inhibition, % at 50 µM; AID 1645855
Target sequence (A8MUK1 whole entry, looked up): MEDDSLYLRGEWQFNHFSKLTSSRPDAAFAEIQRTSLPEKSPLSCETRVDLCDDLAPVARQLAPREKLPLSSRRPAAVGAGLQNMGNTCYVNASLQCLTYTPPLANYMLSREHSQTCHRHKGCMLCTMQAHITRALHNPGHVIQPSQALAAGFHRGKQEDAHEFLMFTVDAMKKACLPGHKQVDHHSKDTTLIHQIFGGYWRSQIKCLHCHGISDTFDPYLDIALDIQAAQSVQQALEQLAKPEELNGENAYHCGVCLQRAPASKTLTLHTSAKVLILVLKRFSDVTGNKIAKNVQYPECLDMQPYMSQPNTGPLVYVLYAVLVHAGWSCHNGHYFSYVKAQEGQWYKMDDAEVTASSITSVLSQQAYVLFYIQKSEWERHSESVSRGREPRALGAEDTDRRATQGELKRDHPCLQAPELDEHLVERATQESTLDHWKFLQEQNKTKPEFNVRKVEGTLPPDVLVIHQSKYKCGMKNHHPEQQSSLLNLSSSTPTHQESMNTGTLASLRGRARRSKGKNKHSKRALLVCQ
An asterisk follows results filed as active; x = no result shown. Cut-off read from the data, not from the text of the source: active = inhibition above about 30%; inactive = the rest.

SMILES | USP30 block | USP8 inh | USP17 inh
CCOC(=O)c1noc2ncnc(Nc3ccc4c(c3)OCO4)c12 | -17.6 | 68.8* | 28.3
COc1ccc(CCNC(=O)C(=O)c2c(C)n(C)c3ccccc23)cc1OC | 0.5 | -80.9 | 47.6*
COc1ccc(CCNC(=O)c2cc(-c3cccnc3)n[nH]2)cc1OC | 16.8 | 25.0 | 0.1
Cn1c(=O)c2c(SCC(=O)N3CCCC3)nc(-c3cccc(F)c3)nc2n(C)c1=O | 4.4 | -29.1 | x
N#C/C(=C\c1cccnc1)c1nc(-c2cc3ccccc3o2)cs1 | -16.9 | -34.8 | -6.3
O=c1[nH]c(=O)n(Cc2ccccc2)c2c1CN(C1CCCCC1)CN2 | -18.6 | -39.3 | -5.0
Cc1nnc2c(Nc3ccc4c(c3)n(C)c(=O)n4C)nc3ccccc3n12 | 16.8 | 0.6 | 5.1
O=C(Nc1ccc(-c2nn3cnnc3s2)cc1)c1ccc(Br)cc1 | -15.1 | 14.2 | -9.4
CC(C)Cc1nc2sc3c(SCc4ccc(Cl)cc4)ncnc3c2c2c1COC(C)(C)C2 | 32.9* | -0.8 | 17.5
Cc1nc2cc(-c3noc(-c4cccc5[nH]ccc45)n3)ccc2o1 | 5.1 | 55.0* | 36.4*
Cc1nn(-c2ccccc2)c(C)c1S(=O)(=O)Nc1cccnc1 | -13.1 | -7.6 | -71.2
CCCN1CCN(c2ncc3c(n2)CCN(Cc2sccc2C)C3)CC1 | -49.8 | -238.4 | -49.3
COc1ccccc1C(=O)Nc1ccccc1-c1nc(-c2ccccn2)no1 | x | 7.9 | 32.5*
Cc1cccc(NC(=O)Cn2c(=O)n(-c3cc(C)cc(C)c3)c(=O)c3sccc32)c1 | 24.3 | 24.5 | 11.8
COc1ccc2occ(CC(=O)Nc3nnc(SC)s3)c2c1 | -56.0 | -0.2 | 32.9*
O=C(c1cc2c(=O)n3ccccc3nc2n1Cc1ccccc1)N1CCCCCC1 | -15.3 | -2.6 | -9.5
CCc1nnc(-c2cc(S(=O)(=O)N3CCC(C)CC3)c[nH]2)o1 | -1.4 | 3.0 | 24.2
O=C(c1nc(-c2ccc(N3CCCCC3)nc2)no1)N1CCCCCC1 | 6.6 | -2.0 | 0.4
Cc1nc(-c2ccccn2)sc1C(=O)Nc1cccc(C(F)(F)F)c1 | -5.4 | -15.4 | 0.9
Cc1ccc(CC(=O)Nc2cnc(-c3ccccc3)nc2)cc1 | -19.6 | -12.2 | -18.4
Cc1ccc(-n2nnc(-c3noc(-c4ccncc4)n3)c2C)cc1 | 9.9 | 8.1 | 20.5
N#Cc1ccccc1-c1ccccc1C(=O)Nc1ccc(Br)cc1 | 11.9 | 7.8 | 0.0
Cc1sc2ncnc(OCc3ccc([N+](=O)[O-])cc3)c2c1C | -98.8 | -136.0 | -3.8
CC(=O)Nc1ccc(C2=CSC3=NS(=O)(=O)CCN23)cc1 | 31.6* | 12.5 | 9.5
COc1ccc(NC(=O)Cc2csc(NC(=O)c3ccco3)n2)cc1Cl | 26.2 | 23.5 | 49.1*
SMILES | USP30 block | USP8 inh | USP17 inh
COCCn1cnc2c1c(=O)n(CCOc1ccccc1F)c(=O)n2Cc1ccccc1 | -2.3 | -4.5 | -7.7
CC1(C)Oc2ccc(C#N)cc2[C@H](N2CCCC2=O)[C@H]1O | -18.5 | 3.2 | -13.3
O=C(Cn1cc(-c2nc(C3CC3)no2)ccc1=O)Nc1ccccc1F | 7.6 | 7.0 | 12.6
CC(C)c1ccc(S(=O)(=O)N2CCC(C(=O)N3CCc4sccc4C3)CC2)cc1 | 12.1 | 18.9 | 3.3
O=C(NCCc1c[nH]c2ccccc12)c1cc2occc2c(Nc2ccc(F)cc2)n1 | 6.8 | 9.5 | 29.5
O=C(Cn1cc(-c2nc(C3CC3)no2)ccc1=O)Nc1ccccc1 | -18.8 | 3.5 | 48.8*
CC(C)N1Cc2ccccc2CN2C[C@@H](NC(=O)NC3CCOCC3)C[C@H]2C1 | -20.9 | 14.4 | 0.5
COc1ccc(-c2cc(-c3ccc(F)cc3)[nH]c(=O)c2C#N)cc1 | 79.0* | 58.2* | x
c1ccc(CN(Cc2ccccc2)c2ncnc3c2cnn3-c2ccccc2)cc1 | 9.4 | 1.1 | 0.6
Cc1[nH]c2ccc(C(=O)N3CCOC(C)(C(N)=O)C3)cc2c1C (stereo unspecified) | 0.0 | 11.6 | 1.5
COc1ccc2c(c1)c1ncn(CCCn3ccnc3)c(=O)c1n2C | -1.2 | 5.2 | 0.8
COc1ccc(-c2cc3nc([C@H](C)NC(=O)CC4CCCC4)nn3cn2)cc1 | 7.9 | 2.6 | 18.2
COc1ccc(NS(=O)(=O)c2ccc(Cl)c(NC(=O)CC(=O)c3ccc([N+](=O)[O-])cc3)c2)cc1 | 15.4 | 37.1* | 29.7
O=C(c1ccc(F)c(F)c1)N1CCN(c2cc(-c3cccnc3)[nH]n2)CC1 | 13.7 | 3.9 | 6.3
Cc1cnc(C(=O)Nc2ccnn2C2CCCC2)cn1 | 1.9 | -18.5 | -8.8
O=C(/C=C/c1ccccc1Cl)N1CC(c2nc(-c3cnccn3)no2)C1 | -13.4 | -1.2 | -0.4
c1csc(-c2nc(NCC3CCCO3)c3ccccc3n2)c1 (stereo unspecified) | 19.9 | 13.0 | 31.4*
Cc1cccc2c(=O)n(C)c(CCC(=O)NCc3cc(F)ccc3F)nc12 | 44.8* | 5.3 | 37.7*
COc1ccc(NC(=O)CNC(=O)c2ccc3nc(-n4cccc4)sc3c2)cc1 | -44.8 | 82.5* | 30.9*
Cc1c(CC(=O)NC2CC2)c(=O)oc2cc3c(cc12)CCC1(CCCCC1)O3 | 25.8 | 16.1 | 12.9
Cc1ccc(Nc2nccc(C3CCCN(C(=O)C4CC4)C3)n2)cc1 (stereo unspecified) | -3.9 | 3.0 | -8.2
O=C(Nc1cccc(C(F)(F)F)c1)c1ccccc1Cc1ccccc1 | 18.1 | 18.0 | 35.2*
CC1=C(c2ccc(C)c(C)c2)S(=O)(=O)NC1=NCC(=O)NCCc1ccc(C)cc1 | 69.0* | 4.0 | 14.9
COc1cc(/C=C(/C(=O)OCC(N)=O)c2ccc(-c3ccccc3)cc2)cc(OC)c1OC | -41.8 | 3.1 | -107.0
COc1cccc(-c2cc3c(=O)n(Cc4nc(-c5ccc(F)cc5)no4)ccn3n2)c1 | -427.1 | -15.9 | -50.5
SMILES | USP30 block | USP8 inh | USP17 inh
CC(C)NC(=O)c1ccc2c(c1)nc(CN(C)C(=O)Nc1ccccc1)n2C | 6.2 | -1.3 | -6.0
O=C(NCc1ccc(Cl)cc1)c1cc2c(s1)-c1ccccc1OC2 | 54.7* | 73.6* | 87.5*
COc1ccc(CC(=O)N2CC(=O)Nc3ccc(Br)cc3C2c2ccccc2)cc1 (stereo unspecified) | 38.0* | 18.9 | 20.1
COc1ccc(S(=O)(=O)N(Cc2ccc3c(c2)CCO3)C2CC2)cc1 | 12.8 | 8.1 | 18.5
COc1ccc(-c2noc([C@@H]3C[C@H](NC(=O)c4ccccc4)CN3C)n2)cc1 | -46.5 | -6.3 | -63.6
CN(C)C(CNC(=O)c1cccc(Oc2ccccc2)c1)c1ccccc1 (stereo unspecified) | -4.4 | -5.8 | -6.1
CC(=O)Nc1ccc(NC(=O)Cc2cccc3ccccc23)cc1 | 3.8 | 4.0 | 24.7
COc1cccc(CNc2nc(-c3ccccc3)no2)c1 | -6.7 | 1.4 | -1.7
Cc1ccc(CNC(=O)Cn2cc(S(=O)(=O)Cc3ccccc3)c3ccccc32)cc1 | -113.9 | 37.9* | -38.0
CC(C)C(=O)N1CCc2cc(-c3csc(NC(=O)C4CCCC4)n3)ccc21 | -16.3 | 5.0 | 5.6
Cc1cc(NC(=O)c2[nH]nc3c2CCc2ccccc2-3)no1 | -30.5 | 23.7 | 64.4*

Screening data: PubChem BioAssay, Buhrlage Lab, Dana-Farber Cancer Institute and Novartis Institutes for BioMedical Research (Cambridge, Mass)
